Among the data in PubChem BioAssay (NCI) are growth values, retold here.

What all share (assay): NCI-60 one-dose screen, 48 h (100 = growth as untreated, 0 = no growth, -100 = all killed)
Conditions in all cases: 10 µM unless noted

Experiment [1] relates to NCI-H23 lung.
Experiment [2] concerns NCI-H226 lung.
Experiment [3] concerns NCI-H322M lung.
The subject of experiment [4] is HOP-62 NSCLC.
Experiment [5] deals with NCI-H460 lung.
For experiment [6], the system named is HOP-92 NSCLC.
Experiment [7] has as its system NCI-H522 lung.
In experiment [8] the test system is A549/ATCC NSCLC.
The subject of experiment [9] is 786-0 renal.
In experiment [10] the test system is COLO 205 colon.

About 83,000 compounds went through this panel and 20% of them were active in at least one assay; those are over-represented in the sample as a whole.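 Compound tested at a single concentration for 48 hours in 96-well plates; a percent growth value below 10 was scored as active.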 A number with no mark means an inactive call. Calls of active or inactive are those of the source.

For `COC(=O)[C@]1(C)CCC[C@]2(C)[C@H]3C[C@H]4C(C(C)C)=C[C@]3(CC[C@H]21)[C@H]1[C@@H]4[C@@H](OCCC#N)CC[C@@H]1OCCC#N`, the growth in experiment [1] was 46.3%; in [2], 46.1%; in experiment [3] it was 98.6%; in experiment [4], 75.3%; in experiment [5] it was 33.3%; in experiment [6] it was 26.2%. Further, the growth is 28.4% in experiment [7], 37.4% in experiment [8], 37.3% in [9] and 11.9% in experiment [10].
On to `Cc1ccc(Sc2oc(-c3ccc(C)cc3)nc2[P+](c2ccccc2)(c2ccccc2)c2ccccc2)cc1`, for which the growth in [1] is -17.2% (active); in experiment [2], 15.7%; in [3], 10.3%; in experiment [4] it was 9.94% (active); in experiment [5], -39.6% (active); in experiment [6], -9.3% (active). The growth is -38.5% (active) in experiment [7], 7.74% (active) in experiment [8], 3.99% (active) in experiment [9] and -41.5% (active) in experiment [10].
For `CC(C)(C)n1cc(-c2ccnc(NCCNS(=O)(=O)c3cccc4ccccc34)c2)c(-c2cccc(F)c2)n1`, the growth in experiment [1] was 0.565% (active); in [2], -25.7% (active); in experiment [3], 20.8%; in experiment [4], 26.4%; in experiment [5], -26.9% (active); in experiment [6] it was -19.3% (active). For the same molecule, the growth in [7] was -38.9% (active); in experiment [8], 16.3%; in experiment [9], -91.4% (active); in [10] it was -67.9% (active).
On to `COc1ccc(-c2cn(-c3cc(OC)c(OC)c(OC)c3)c(=O)n2C(C)=O)cc1`, for which the growth in experiment [1] was 94.9%; in experiment [2], 88.1%; in experiment [3] it was 99.6%; in [4], 83.7%; in experiment [5], 106%; in experiment [6] it was 94.2%. Moreover, the growth is 73.5% in experiment [7], 91.8% in experiment [8], 35.4% in experiment [9] and 119% in experiment [10].
For the molecule `O=C(c1ccc(-c2ccccc2)cc1)c1ccc([N+](=O)[O-])cc1`, the growth in [1] was 103%; in [2], 98.5%; in experiment [3], 115%; in [4] it was 111%; in experiment [5] it was 109%; in experiment [6], 90.6%. For the same molecule, the growth is 89.5% in [7], 114% in experiment [8], 99.9% in experiment [9] and 111% in [10].
For the molecule `CC1(C)CCC(S(=O)(=O)c2ccc3c(c2)/C(=N\O)c2cc(S(=O)(=O)N4CCC(O)(c5cccc(C(F)(F)F)c5)CC4)ccc2-3)CC1`, the growth was -48.7% (active) in experiment [1]; -55.9% (active) in [2]; -38.5% (active) in experiment [3]; -92.1% (active) in experiment [4]; -84.5% (active) in experiment [5]; -36% (active) in experiment [6]. The growth is -81.4% (active) in experiment [7], -83.9% (active) in experiment [8], -87.3% (active) in [9] and -90% (active) in experiment [10].
`CN(C)CCCn1c2c(c3ncccc3c1=O)C(=O)c1ccccc1-2`: the growth is 54.8% in experiment [1]; 54.1% in experiment [2]; 44.1% in experiment [3]; 51.9% in [4]; 11.6% in experiment [5]; 70.9% in experiment [6]. Also, the growth in experiment [7] is 34.4%; in experiment [8], 42%; in experiment [9], 52.2%; in experiment [10], 20.4%.
For the molecule `COc1ccc(N2CCC(=O)NC2=S)cc1`, the growth in experiment [1] is 96.2%; in [2] it was 98.6%; in experiment [3], 112%; in experiment [4], 107%; in experiment [5], 104%; in [6] it was 125%. Further, the growth in [7] is 88.9%; in experiment [8], 108%; in experiment [9] it was 104%; in experiment [10], 106%.
`O=C(NCCCN1CCOCC1)c1cccc(N2C(=O)/C(=C/c3ccc(F)cc3)SC2=S)c1`: the growth was 92.5% in [1]; 90.4% in experiment [2]; 104% in experiment [3]; 100% in [4]; 107% in experiment [5]; 46.7% in [6]. Besides, the growth in experiment [7] is 90.3%; in [8] it was 103%; in experiment [9], 97.2%; in experiment [10], 111%.
Take `O=[N+]([O-])C1C(c2ccccc2)C12c1ccccc1-c1ccccc12` (stereo not given): the growth in [1] is 7.97% (active); in experiment [2], 15%; in experiment [3], 29.3%; in experiment [4], 34.2%; in experiment [5], -14.3% (active); in experiment [6], -3.91% (active). Besides, the growth in [7] is -13.8% (active); in experiment [8] it was 8.59% (active); in experiment [9], 4.98% (active); in [10], 14.9%.
For `Cn1ccc2c3c(ccc21)CC3=O`, the growth in experiment [1] was 97%; in experiment [2] it was 100%; in experiment [3], 116%; in experiment [4], 111%; in experiment [5], 108%; in experiment [6], 114%. Moreover, the growth is 98.4% in experiment [7], 105% in experiment [8], 107% in experiment [9] and 119% in [10].
With `Cc1ccc2c(n1)C(=O)c1[nH]c3ccccc3c1C2=O`, the growth in [1] is -33.8% (active); in [2], 55.7%; in [3] it was 31.8%; in experiment [4], 39.5%; in experiment [5], -50.6% (active); in experiment [6] it was 78%. Further, the growth in experiment [7] is 59.7%; in experiment [8], -14.4% (active); in experiment [9], 78.1%; in experiment [10], 23.9%.
For `CN(C)c1ccc(/C=C/C(=O)c2ccc(-n3cc(CN4CCN(c5cc6c(cc5F)c(=O)c(C(=O)O)cn6C5CC5)CC4)nn3)cc2)cc1`, the growth in experiment [1] is 80.3%; in experiment [2], 81.7%; in experiment [3], 77.5%; in [4], 67.3%; in experiment [5], 32.5%; in experiment [6], 50.3%. Besides, the growth in experiment [7] was 48.5%; in experiment [8], 82.2%; in [9] it was 33.2%; in experiment [10], 105%.
On to `Clc1ccc(Sc2cnc(-c3ccccc3)o2)cc1`, for which the growth was 95.5% in [1]; 106% in experiment [2]; 91.9% in experiment [3]; 94.4% in experiment [4]; 110% in [5]; 86.1% in [6]. The growth in experiment [7] is 99.2%; in experiment [8], 92%; in experiment [9], 93.9%; in experiment [10], 110%.
On to `Cc1nc(N2CCOCC2)sc1S(N)(=O)=O`, for which the growth was 102% in experiment [1]; 84.5% in experiment [2]; 94% in experiment [3]; 94.5% in experiment [4]; 102% in [5]; 88.2% in experiment [6]. The growth in [7] was 92.8%; in experiment [8], 101%; in experiment [9], 101%; in experiment [10] it was 104%.
Turning to `COc1cc(OC)cc(C2=C3CC[C@@H]4[C@H](CC[C@]5(C)C(=O)CC[C@@H]45)C3=CC3C(O)c4cccnc4N4C(=O)COC234)c1` (stereo not given in full), the growth was 98.6% in experiment [1]; 102% in experiment [2]; 114% in experiment [3]; 95.3% in experiment [4]; 103% in [5]; 104% in experiment [6]. Moreover, the growth in experiment [7] is 90.3%; in experiment [8], 94.2%; in [9], 98.5%; in experiment [10] it was 109%.
Turning to `CN1C(=O)/C(=C/c2cn(-c3ccccc3)nc2-c2ccccc2)SC1=S`, the growth is 95.4% in [1]; 98.3% in [2]; 107% in [3]; 97.9% in [4]; 101% in experiment [5]; 51.4% in experiment [6]. In addition, the growth in experiment [7] was 90.2%; in [8], 102%; in [9] it was 107%; in experiment [10], 124%.
`COc1ccc(-c2nn(-c3ccccc3)cc2/C=C2/SC(=S)N(C)C2=O)cc1`: the growth is 94.5% in experiment [1]; 55.1% in experiment [2]; 60.8% in experiment [3]; 25.3% in experiment [4]; 11.2% in experiment [5]; 74.7% in [6]. For the same molecule, the growth in experiment [7] is 91.2%; in experiment [8], 36.8%; in [9] it was 1.33% (active); in experiment [10] it was 64.4%.
With `COC(=O)c1n[nH]c2ccc3nc(-c4cn[nH]c4C(F)(F)F)c4c(c3c12)CCCC4`, the growth in [1] was 56%; in experiment [2], 51.6%; in experiment [3] it was 45.1%; in [4], 46.9%; in experiment [5], 29.3%; in [6], 30.9%. Also, the growth in experiment [7] was 23.6%; in experiment [8] it was 39%; in [9], 35.5%; in [10], 3.9% (active).
Regarding `COP(=O)(OC)C(C)(C)CC(=O)CC(C#N)(C#N)C(C#N)C#N`, the growth in [1] is 98.7%; in [2] it was 92.9%; in [3] it was 99.3%; in experiment [4], 98.1%; in experiment [5], 112%; in experiment [6], 55.9%. In addition, the growth is 101% in experiment [7], 104% in experiment [8], 105% in experiment [9] and 107% in [10].
On to `N#CC1=C(N)Oc2c(sc3c(F)cccc23)C1c1ccc(F)cc1` (stereo not given), for which the growth in experiment [1] is 38.9%; in experiment [2] it was 36.5%; in experiment [3], 49.3%; in experiment [4], 35.1%; in [5], 11.6%; in [6] it was 44.5%. The growth in [7] was -3.69% (active); in experiment [8], 25.7%; in experiment [9] it was 19.8%; in experiment [10], 13%.
On to `CCCCNc1ccc(C#N)c(OCCN(CC)CC)c1`, for which the growth in experiment [1] was 92.8%; in experiment [2], 88%; in [3] it was 100%; in experiment [4], 101%; in [5], 104%; in experiment [6], 94.4%. Further, the growth is 92.8% in experiment [7], 101% in experiment [8], 112% in [9] and 100% in experiment [10].
With `N#Cc1cccc(-c2c(-c3ccc4ccccc4c3)oc3ccccc3c2=O)c1`, the growth in [1] was 60.7%; in [2], 71.2%; in [3], 64.6%; in experiment [4] it was 41.5%; in experiment [5], 17.9%; in experiment [6], 51.8%. The growth in experiment [7] was 10.5%; in experiment [8], 34.9%; in experiment [9], 35.5%; in [10] it was 36.7%.
`CCn1cc(C(=O)N/N=C/c2cccs2)c(=O)c2cc(F)c(N3CCNC(C)C3)c(F)c21` (stereo not given): the growth in experiment [1] is 89.8%; in [2], 76%; in experiment [3] it was 84.1%; in [4], 72.4%; in [5] it was 23.6%; in experiment [6] it was 53.8%. The growth in experiment [7] is 71.1%; in experiment [8], 44%; in experiment [9] it was 67.8%; in experiment [10], -41.7% (active).
Turning to `CCN(CC)CCOc1ccc(-c2c(-c3ccccc3)c(=O)oc3ccccc23)cc1`, the growth in experiment [1] was 94.8%; in [2], 82.7%; in experiment [3] it was 110%; in experiment [4], 95.5%; in experiment [5], 95.8%; in [6], 84.3%. Further, the growth in experiment [7] is 71.6%; in [8] it was 92%; in [9] it was 85%; in experiment [10], 81.2%.
For the molecule `COc1cc2oc(-c3cccc(NC(=O)c4cccc(Br)c4)c3)cc(=O)c2c(OC)c1OC`, the growth in experiment [1] was 57.2%; in experiment [2], 73.7%; in [3], 76.4%; in [4], 55.5%; in [5] it was 34.7%; in [6] it was 47.5%. Further, the growth in experiment [7] is 38.6%; in experiment [8], 49.3%; in experiment [9] it was 59%; in experiment [10], 57.8%.
